Among all 300,000 compounds or so, about 37,000 (12%) were called active. Many of the other results were omitted from the sample, so actives are more common in it than they were. A number with no mark means an inactive call. Cut-off read from the data, not from the text of the source: active = max response mostly above about 13% (no sharp cut-off); inactive = mostly below about 14%.
Experiment: Cycloheximide Counterscreen for Small Molecule Inhibitors of Shiga Toxin; note: read at 38.3 µM for the half of the compounds with a filed dose; 0% is about no effect
Conditions: cell reporter, cycloheximide protein synthesis inhibition counterscreen; active compounds read high
`Cc1ccc(CSCCNC(=O)CN(c2ccc(F)cc2)S(C)(=O)=O)cc1` gave a max response of -2.68%. With `COc1cc(C(=O)NCc2nnc(SCC(=O)c3ccc(Cl)cc3)o2)cc(OC)c1OC` the max response was 2.18%. In the case of `Cc1ccccc1C(=O)NC(=S)NC1CC1`, the max response is reported as 19.1% (active). Compound `CN(Cc1ccccc1)C(=O)COC(=O)c1ccccc1Nc1ccccc1` has a max response of -1.45%. `COc1cccc(C(=O)Nc2nnc(S(=O)(=O)N3CCOCC3)s2)c1` gave a max response of -4.33%. In the case of `CC(c1ccccc1)(c1ccccc1)c1ccncc1`, the max response is reported as -5.73%. Work on `CCOC(=O)C1=C(c2ccccc2)NC(=S)NC1c1ccc(Cl)cc1` (stereo not given) yielded a max response of 1.29%. For `Oc1c(Br)cccc1/C=N/Nc1c(F)c(F)c(F)c(F)c1F`, the max response was 6.05%. For `Cc1cc(C)nc(N/N=C/c2ccncc2)n1`, the max response was 0.636%. `CN(C(=O)COC(=O)CNC(=O)C12CC3CC(CC(C3)C1)C2)c1ccccc1` gave a max response of 1.16%. Compound `COc1ccc2c(Cl)c(-c3nnco3)sc2c1` has a max response of 0.855%. In the case of `Cc1ccsc1/C=N/NC(=O)Cc1cc(=O)[nH][nH]1`, the max response is reported as 4.08%. With `O=C(c1ccc(OC2CCN(C/C=C/c3ccc(F)cc3)CC2)cc1)N1CCCCC1` the max response was -0.769%. With `NC(=O)c1cc(S(=O)(=O)NCCCc2ccco2)cs1` the max response was -2.26%. Compound `COc1cc(C(C(=O)NC2CCCC2)N(C(=O)c2ccco2)c2ccccc2C(C)=O)cc(OC)c1OC` (stereo not given) has a max response of 3.6%. With `CCOC(=O)C(C)n1cnc2c(nnn2-c2cccc(OC)c2)c1=O` (stereo not given) the max response was 35.4% (active). In the case of `CC(=O)Nc1ccc(S(=O)(=O)Nc2nc(-c3ccc(C(C)(C)C)cc3)cs2)cc1`, the max response is reported as -0.918%. In the case of `COc1ccccc1Nc1nc(N)nc(CSC(=S)N2CCOCC2)n1`, the max response is reported as 23.7% (active). Compound `COc1ccc(/C=C2\SC(=N)N(c3ccc(F)cc3)C2=O)cc1` has a max response of -4.26%. `CC(C)Cn1c(=O)c2ccccc2n2c(CCC(=O)NCc3ccccn3)nnc12` gave a max response of 15.7%. Compound `O=C(CCC(=O)n1ncc2ccccc21)NCc1ccccc1Cl` has a max response of -1.42%. In the case of `Cc1cccc2nc(CSc3nc4[nH]ncc4c(=O)n3-c3cccc(Cl)c3)cc(=O)n12`, the max response is reported as 1.41%. With `Nc1c(NCCc2ccccc2)c2ccccc2oc1=O` the max response was 23.7% (active). In the case of `Cc1cc(C)n2nc(C(=O)N(C)C(c3ccccc3)c3ccccc3)nc2n1`, the max response is reported as -3.94%. For `Cc1ccccc1CSc1nnc(-c2ccccc2)c(=O)[nH]1`, the max response was 18.4%. Work on `Cc1cc2c(cc1C)N(C(=O)CN1C(=O)c3ccccc3C1=O)C(C)(C)c1ssc(=S)c1-2` yielded a max response of -0.934%. Work on `O=C(NCCN1CCOCC1)/C(=C/c1ccc(F)cc1)NC(=O)c1ccccc1` yielded a max response of -4.36%. With `COc1cc(NC(=O)c2cccnc2SC)cc(OC)c1` the max response was -1.86%. For `CCCCNC(=O)N(O)C1N(/N=C/c2ccccc2O)C(=S)SC1(C)C` (stereo not given), the max response was 40.5% (active). In the case of `O=C(/C=C/c1ccco1)Nc1cccc(-c2nc3ccccc3[nH]2)c1`, the max response is reported as 51.8% (active). Work on `CC1CC(C)CN(c2ccc(S(=O)(=O)N3CCOCC3)cc2)C1` (stereo not given) yielded a max response of 7.13%. `CC(Nc1nc(C(F)(F)F)nc2ccccc12)c1cccs1` (stereo not given) showed a max response of -5.02%. Compound `Cc1c(Cl)cccc1NC(=O)NCCCN1CCCC1=O` has a max response of -0.801%. `CCNC(=O)COC(=O)CCNC(=O)c1cccc(C)c1` gave a max response of 10.1%. Compound `CCOc1ccc(CCNC(=O)CCc2nnc3ccc(N4CCCC4)nn23)cc1OCC` has a max response of 1.2%. With `Oc1ccccc1CN1CCN(C(c2ccccc2)c2ccccc2)CC1` the max response was 2.23%. Compound `COc1ccc(NC(=O)CNC(=O)Cc2ccccc2)cc1OC` has a max response of -3.3%. In the case of `CC1CC(C)CN(CCC(=O)Nc2ccc3c(c2)CCC3)C1` (stereo not given), the max response is reported as -6.42%. Work on `CC(=O)c1ccc(S(=O)(=O)N(C)CCCC(=O)N(C)Cc2ccccc2F)cc1` yielded a max response of 2.54%. For `CCOC(=O)c1c(NC(=O)Cn2nc(C(F)(F)F)cc2C)sc2c1CCC2`, the max response was 4.3%. With `Clc1ccc(-c2cc(-c3ccccn3)on2)c(Cl)c1` the max response was 29.5% (active). In the case of `CCNC(=S)Nc1cccc(Cl)c1C`, the max response is reported as -2.36%. `Cc1cc(-c2nc(C)c(-c3nnc(SCC(=O)Nc4ccccc4)n3C)s2)no1` gave a max response of -3.06%. `Cc1cc(C)c2c3c(sc2n1)C(c1ccccc1)C(C#N)=C(N)O3` (stereo not given) gave a max response of -1.32%. For `CCC(C)(C)n1nnnc1C(c1ccc(OC)c(OC)c1)N1CCN(C(=O)c2ccco2)CC1` (stereo not given), the max response was -2.11%. For `c1ccc(-n2nc3ccccc3n2)cc1`, the max response was 10.4%. With `CC(C)c1ccc(C(=O)NCCCc2ccccc2)cc1` the max response was 46.9% (active). Compound `CCOC(=O)/C(C#N)=C\c1c(C)cc(C)c(COC(C)=O)c1C` has a max response of 0.938%. In the case of `COc1ccc2cc(C(=O)O)n(CC(=O)c3ccccc3)c2c1`, the max response is reported as -1.7%. `O=C(NCCc1ccccc1)C1CC1` gave a max response of 13%. With `CC1(C)CC2CC(C)(CN2c2ncnc3ccc(Br)cc23)C1` (stereo not given) the max response was -0.269%. With `O=C(NCCCN1CCOCC1)c1cc2c(s1)CCC2` the max response was 15.4% (active). Compound `CCc1ccc(/C=N/NC(=O)c2nnn(-c3nonc3N)c2CN2CCc3ccccc32)cc1` has a max response of 1.36%. For `O=C(Nc1ccc2oc(-c3ccc4ccccc4c3)nc2c1)c1cccs1`, the max response was 42.5% (active). `CCOc1ccc(S(=O)(=O)N2CCC(c3ccccc3)CC2)cc1C(=O)O` showed a max response of -3.04%. Compound `Cc1cccc(C(=O)NC(=S)N2CCN(c3ccc([N+](=O)[O-])cc3)CC2)c1` has a max response of -1.96%. With `O=C(CSc1nnc(-c2c[nH]c3ccccc23)n1-c1ccc(F)cc1)NCc1ccco1` the max response was 11.7% (active). In the case of `CCCCc1nc2cc(C(=O)N3CCCCC3CCO)ccc2o1` (stereo not given), the max response is reported as 45.9% (active). `CCOC(=O)c1c(S(=O)(=O)Nc2cccc(Cl)c2)c(C)n(C)c1C` showed a max response of 5.3%. With `NC(=O)c1c(Nc2nc3c(F)cccc3s2)sc2c1CCCC2` the max response was 17.8% (active). Compound `COc1ccc2oc(=O)c(C(=O)N3CCCc4ccccc43)cc2c1` has a max response of 0.681%. Work on `COCc1cc(C)n(CC(=O)NCC2CCCO2)c(=O)c1C#N` (stereo not given) yielded a max response of -6.37%. With `C=C(C)CSc1nnc(-c2ccc(C)cc2)n1N` the max response was 37.8% (active). For `Cc1ccc2nc(-c3ccc(SCC(=O)Nc4cc(C)on4)nc3)[nH]c2c1`, the max response was 40.1% (active). In the case of `Cc1occc(=O)c1OCc1ccc(F)cc1`, the max response is reported as 5.09%. For `O=C(CSC(=S)N1CCCCC1)c1c(F)cccc1F`, the max response was 42.5% (active). Compound `CCCn1nc(C(=O)N2CCCc3ccccc32)c2ccccc2c1=O` has a max response of -1.1%. `CCOC(=O)C1=C(C)Nc2nc3ccccc3n2C1c1cccs1` (stereo not given) gave a max response of -3.92%. With `CCOC(=O)CSc1nc2ccc(C)cc2[nH]1` the max response was 17% (active). In the case of `O=C(Cn1cnc2ccccc21)N/N=C/c1ccco1`, the max response is reported as 7.5%. `COc1ccc([N+](=O)[O-])cc1NC(=O)C(C)OC(=O)C1c2ccccc2Oc2ccccc21` (stereo not given) showed a max response of -1.06%. With `CC(=O)c1ccc(NC(=O)C(C)N(C)CC(=O)Nc2ccccc2Cl)cc1` (stereo not given) the max response was 5.03%. Work on `C/C(=N\NC(=O)Cc1ccc(Br)cc1)c1cccnc1` yielded a max response of 1.49%. Work on `COc1ccc(C2=NOC(COC(=O)c3ccc4ccccc4n3)C2)cc1` (stereo not given) yielded a max response of 12.5%. `COc1cccc(CNS(=O)(=O)c2ccc3c(c2)CC(C)N3C(C)=O)c1` (stereo not given) gave a max response of 4.58%. Compound `O=C(c1c(Cl)nc2sccn12)N1CCCc2ccccc21` has a max response of 11.5%. In the case of `O=c1[nH]c(N2CCOCC2)nc2ccccc12`, the max response is reported as -4.42%. `CN(C(=O)COc1ncnc2c1cnn2-c1ccccc1)C1CCCCC1` gave a max response of 2.25%. With `CCCn1nc(NC(=O)C(C)C)c2cc3cc(OC)ccc3nc21` the max response was 17%. For `CCC(=O)c1c[nH]c(C(=O)NCC2CCCO2)c1` (stereo not given), the max response was -0.953%. Work on `C=C(C)CNC(=S)Nc1ccc(S(=O)(=O)Nc2cnc3ccccc3n2)cc1` yielded a max response of -1.53%. Compound `CCCCC[C@H]1CN(C2CCCCC2)C(=O)[C@@H]1CC(=O)NCc1ccc(OC)cc1` has a max response of -1.9%. For `COc1ccc(C(=O)N2CCc3cc(OC)c(OC)cc3C2c2cccc([N+](=O)[O-])c2)cc1` (stereo not given), the max response was 0.684%. In the case of `COc1ccccc1NC(=O)c1cc(N2C(=O)C3C4CCC(C4)C3C2=O)ccc1Cl` (stereo not given), the max response is reported as 21.1%. `CC(C)NC(=S)NN=C1CCCCCCCCCCC1` showed a max response of 16.4%. For `COC(=O)c1ccc(C(=O)OC)c(NC(=S)N2CCCCC2)c1`, the max response was 1.84%. Work on `COc1ccccc1CC(=O)Nc1ccc(S(=O)(=O)N2CCCC2)cc1` yielded a max response of -4.23%. Compound `O=C(COc1ccc2c3c(c(=O)oc2c1)CCCC3)NCC(O)c1ccccc1` (stereo not given) has a max response of -1.36%. For `Cc1ccc(C(NC(=O)N2CCCC2)C(Cl)(Cl)Cl)cc1F` (stereo not given), the max response was 10.7%. With `Cc1ccc(C(=O)N/C(=C\c2ccc(F)cc2)C(=O)NCCN2CCOCC2)cc1` the max response was -2.99%. In the case of `O=C(CSc1ncn[nH]1)Nc1nc(-c2cccc([N+](=O)[O-])c2)cs1`, the max response is reported as 2.28%. Compound `CCOc1ccc(NC(=O)CN2CCN(CC(=O)Nc3ccc(OC)cc3)CC2)cc1` has a max response of -1.52%. Work on `CC(C)n1c(=O)c(C=Nc2ccc(Br)cc2)c(O)n(Cc2ccco2)c1=O` yielded a max response of -2.65%. In the case of `CC(C)(C)c1ccc(NC(=O)COC(=O)CCc2nc3ccccc3c(=O)[nH]2)cc1`, the max response is reported as 14.2% (active). With `COc1ccc(/C(N)=N/OC(=O)CCCc2ccccc2)cc1` the max response was 44.3% (active).
